Reference: PubChem BioAssay (NCATS)
Results filed as inconclusive are left out. The source made the active and inactive calls. Calls come from the whole dose curve; as a rule, active = well fitted cell-killing curve with a large enough effect; inconclusive = small, poorly fitted or top-dose-only effect, or effect the other way; inactive = no such curve, though single readings can be large or run the other way.

assay: Quantitative High-Throughput drug screen in 47 multiple myeloma cell lines against the NCATS MIPE library collection: OCIMY7_PLB cell viability assay (AID 1918987); settings: OCI-MY7 myeloma viability, CellTiter-Glo ATP, 48 h; series mostly up to 45.8 µM; note: nearly all actives have a fitted effect of over 65% in size
Description: PI: Beverly A. Mock Ph.D.
Laboratory of Cancer Biology and Genetics,
Center for Cancer Research, National Cancer Institute,
National Institute of Health, Bethesda, Maryland
Drug resistance and disease progression are common in multiple myeloma (MM) patients, underscoring the need for new therapeutic combinations. […] We hypothesized that effective combinations would reduce MYC expression and enhance p16 activity. […] These preclinical data identify potentially useful drug combinations for evaluation in drug-resistant MM and reveal potential mechanisms of combined drug sensitivity.
Described herein is the primary MIPE qHTS used to cherrypick compounds. Validated compounds were then further tested for potential synergistic activiy.
[1] Peat TJ, Gaikwad SM, Dubois W, Gyabaah-Kessie N, Zhang S, Gorjifard S, Phyo Z, Andres M, Hughitt VK, Simpson RM, Miller MA, Girvin AT, Taylor A, Williams D, D'Antonio N, Zhang Y, Rajagopalan A, Flietner E, Wilson K, Zhang X, Shinn P, Klumpp-Thomas C, McKnight C, Itkin Z, Chen L, Kazandijian D, Zhang J, Michalowski AM, Simmons JK, Keats J, Thomas CJ, Mock BA. Drug combinations identified by high-throughput screening promote cell cycle transition and upregulate Smad pathways in myeloma. Cancer Lett. 2023 Aug 1;568:216284. doi: 10.1016/j.canlet.2023.216284. Epub 2023 Jun 24. PMID: 37356470; PMCID: PMC10408729.
SEQUENCE No. (e.g., 1, 2, 3, etc.); […] (e.g., Cells, Incubation, Reagent, etc.); VALUE and DESCRIPTION.
1; Cells; 5 uL; white, solid bottom 1536-well Greiner assay plate.
2; Compounds; 23 nL; Kalypsis pin tool (Wako USA) equipped with a 1536-well pin head to transfer to the assay plates.
3; Incubation; 48 hours; 37C incubation.
4; Reagent;5uL; CellTiter Glo (Promega).
5; Detector; 425V; Luminescence; Viewlux PerkinElmer.
NOTES (numbers refer to Sequence numbers above)
1. The cell-based screening methods employed in this study were like those previously published. Briefly, the corresponding myeloma cell lines were screened in 1,536-well plates with 500 cells, 5-uL per well for inhibition of cell viability (assessed by measuring ATP levels with CellTiterGlo).
2. NCATS MIPE 4.0 library of approved and investigational drugs were added using the Kalypsis pin tool. Wells treated with DMSO only for 100% viability and media only for 0% viability were used as controls.
3. The assay plates were covered and incubated for 48 hours in a 37C, 5% CO2 incubator with controlled humidity.
4. After 48 hours, CellTilter-GloTM luminescent substrate mix (Promega) reagent was added to the assay plate and plates we incubated for 5 min at room temperature.
5. Signal was measured as median relative luminescence units on a ViewLux (PerkinElmer) multiplate reader.
[1] Heske CM, Davis MI, Baumgart JT, Wilson K, Gormally MV, Chen L, Zhang X, Ceribelli M, Duveau DY, Guha R, Ferrer M, Arnaldez FI, Ji J, Tran HL, Zhang Y, Mendoza A, Helman LJ, Thomas CJ. Matrix Screen Identifies Synergistic Combination of PARP Inhibitors and Nicotinamide Phosphoribosyltransferase (NAMPT) Inhibitors in Ewing Sarcoma. Clin Cancer Res. 2017 Dec 1;23(23):7301-7311. doi: 10.1158/1078-0432.CCR-17-1121. Epub 2017 Sep 12. PMID: 28899971; PMCID: PMC6636827.
Potency is the fitted concentration of half-maximal effect.

SMILES | Potency
CN1CCC(CNc2ccc3ncc(-c4cccc(OC(F)(F)F)c4)n3n2)CC1 | 4690 nM (active)
O=C(O)c1ccc2c(c1)nc(Nc1cccc(Cl)c1)c1ccncc12 | 2350 nM (active)
CCOc1cc2ncc(C#N)c(Nc3ccc(F)c(Cl)c3)c2cc1NC(=O)C=CCN(C)C | 74.3 nM (active)
CCc1c2c(nc3ccc(O)cc13)-c1cc3c(c(=O)n1C2)COC(=O)[C@]3(O)CC | 1 nM (active)
CC[C@H]1CN2CCc3cc(OC)c(OC)cc3[C@H]2C[C@@H]1C[C@@H]1NCCc2cc(OC)c(OC)cc21 | 526 nM (active)
C=CC(=O)Nc1cccc(Oc2nc(Nc3ccc(N4CCN(C)CC4)cc3OC)ncc2Cl)c1 | 1 nM (active)
CCC1=C[C@@H]2CN(C1)Cc1c([nH]c3ccccc13)[C@@](C(=O)OC)(c1cc3c(cc1OC)N(C)[C@@H]1[C@@](O)(C(=O)OC)[C@H](OC(C)=O)[C@]4(CC)C=CCN5CC[C@]31[C@@H]54)C2 | 166 nM (active)
COc1ccc2c(c1)CC[C@@H](CN(C)CC(=O)O)[C@H]2c1ccccc1 | 833 nM (active)
Nc1ccn([C@@H]2O[C@H](CO)[C@H](O)C2(F)F)c(=O)n1 | 1 nM (active)
C[C@@H]1CN(CC(=O)Nc2ccc3c(c2)Cc2cccc(-c4cc(=O)cc(N5CCOCC5)o4)c2S3)C[C@H](C)O1 | 1320 nM (active)
CC(C)(C)NC(=O)[C@H]1CN(Cc2cccnc2)CCN1C[C@@H](O)C[C@@H](Cc1ccccc1)C(=O)N[C@H]1c2ccccc2C[C@H]1O | 10500 nM (active)
CC(C)c1ccc(Cn2ccc3c4c(N)nc(NC5CC5)nc4ccc32)cc1 | 1660 nM (active)
Nc1cccc(-c2cc3c(Oc4cccc(O)c4)ncnc3[nH]2)c1 | 2640 nM (active)
COCCn1c2c([n+](Cc3cnccn3)c1C)C(=O)c1ccccc1C2=O | 296 nM (active)
Cc1cc(Nc2cc(N3CCN(C)CC3)nc(C=Cc3ccccc3)n2)n[nH]1 | 605 nM (active)
CC=C1NC(=O)[C@H]2CSSCCC=C[C@H](CC(=O)N[C@H](C(C)C)C(=O)N2)OC(=O)[C@H](C(C)C)NC1=O | 59 nM (active)
Cn1cncc1[C@@](N)(c1ccc(Cl)cc1)c1ccc2c(c1)c(-c1cccc(Cl)c1)cc(=O)n2C | 14.8 nM (active)
COc1cc(C)c(Sc2cnc(NC(=O)c3ccc(CNC(C)C(C)C)cc3)s2)cc1C(=O)N1CCN(C(C)=O)CC1 (stereo not given) | 10500 nM (active)
CCOc1ccccc1OCCNC(C)Cc1ccc(OC)c(S(N)(=O)=O)c1 (stereo not given) | inactive
COc1cccc2c(NCc3ccccc3)nc(-n3c(N)nc4ccccc43)nc12 | 2960 nM (active)

SMILES | Potency
CN1CC[C@@H](c2c(O)cc(O)c3c(=O)cc(-c4ccccc4Cl)oc23)[C@@H](O)C1 | 29.6 nM (active)
CC(C)[C@H](C(=O)Nc1ccc(C(=O)NO)cc1)c1ccccc1 | 418 nM (active)
CC(C)c1cnn2c(NCc3ccccc3)cc(N[C@@H](CO)[C@H](O)CO)nc12 | 235 nM (active)
Cn1c(CNc2ccc(C(=N)N)cc2)nc2cc(C(=O)N(CCC(=O)O)c3ccccn3)ccc21 | inactive
Nc1nccc(Oc2ccc(NC(=O)c3c[nH]cc(-c4ccc(F)cc4)c3=O)cc2F)c1Cl | 18700 nM (active)
CC[C@H](CO)Nc1nc(NCc2ccccc2)c2ncn(C(C)C)c2n1 | 16600 nM (active)
CC(=O)Nc1nc(C)c(-c2ccc(Cl)c(S(=O)(=O)NCCO)c2)s1 | 105 nM (active)
CN(C)CC=CC(=O)Nc1cc2c(Nc3ccc(F)c(Cl)c3)ncnc2cc1O[C@H]1CCOC1 | 372 nM (active)
CC=CC1=C(C(=O)O)N2C(=O)[C@H](NC(=O)[C@H](N)c3ccc(O)cc3)[C@@H]2SC1 | 26400 nM (active)
COc1cc2c(Oc3ccc(-c4cnc(Nc5ccc(F)cc5)n(C)c4=O)cc3F)ccnc2cc1OCCCN1CCOCC1 | 7430 nM (active)
CC(C)CC(=O)Nc1n[nH]c2c1CN(C(=O)C1CCN(C)CC1)C2(C)C | 1660 nM (active)
COc1ccc(F)c(F)c1C(=O)c1cnc(NC2CCN(S(C)(=O)=O)CC2)nc1N | 1660 nM (active)
Cn1cc(-c2[nH]c3cc(NC(=O)[C@H](N)C4CCCCC4)cc4c3c2C=NNC4=O)cn1 | 6620 nM (active)
CC1(O)CC(c2nc(-c3ccc4ccc(-c5ccccc5)nc4c3)c3c(N)nccn23)C1 (stereo not given) | 209 nM (active)
COc1cc2c(Nc3ccc(NC(=O)c4ccccc4)cc3)ncnc2cc1OCCCN1CCOCC1 | 2640 nM (active)
OCCCNc1cc(-c2ccnc(Nc3cccc(Cl)c3)n2)ccn1 | 46.9 nM (active)
CC(C)(O)c1cc2nc(-c3cnc(N)nc3)nc(N3CCOCC3)c2s1 | 372 nM (active)
CCN(CC)CCNC(=O)c1ccc2nc(-c3ccccc3)c(-c3ccc(CN4CCC(n5c(=O)[nH]c6ccccc65)CC4)cc3)nc2c1 | 1050 nM (active)
Nc1ncnc2c1c(-c1cnc3[nH]ccc3c1)nn2C1CCCC1 | 1180 nM (active)
C=C1C(=CC=C2CCC[C@]3(C)[C@@H]([C@H](C)C=C[C@H](C)C(C)C)CC[C@@H]23)C[C@@H](O)C[C@@H]1O | 11800 nM (active)
